According to ChEMBL document CHEMBL3988442, “University of Dundee, Small-Polar-MMV Screening Library” (2021):
In all, about 48,000 compounds went through this assay and about 13,000 (27%) showed an effect of 50% or more. This is one part of the list.

What follows are compounds tested on Wolbachia pipientis (assay: Anti-Wolbachia Cell-Based Screen). Settings: 5 µM.
Format: functional
Parameters: scale not given: in the data most compounds retested in dose-response had high values

In order of falling “Percent Effect” value:
1. COCCn1ccc2c(C(=O)Nc3nc4c(s3)CCC4)cccc21  149.9%
2. COCc1ccc(OC)c(CNC2CCCNC2=O)c1 (stereo not given)  133.5%
3. CCc1ccc(C2NCCc3cc4c(cc32)OCCO4)cc1 (stereo not given)  132.5%
4. COC(=O)c1ccc(N2CCN(CCS(C)(=O)=O)C(C)C2)cc1 (stereo not given)  130.9%
5. COC(=O)c1ccc(N2CCN(CC(=O)NC(N)=O)C(C)C2)cc1 (stereo not given)  126.9%
6. CCOc1ccc(C(=O)N2CCN(c3nccn3C)CC2)cc1.Cl  123.5%
7. CNC(=O)NC(=O)CN1CCN(c2ccc(C(=O)OC)cc2)CC1C (stereo not given)  123.3%
8. CNC(=O)NC(=O)CCN1CCN(c2ccc(C(=O)OC)cc2)CC1C (stereo not given)  121.7%
9. CC(=O)N1CCC(Cc2cnc(Nc3cc(C)on3)cn2)CC1  121.6%
10. Cc1cnn(CC2CCCN2CC(=O)NCc2ccccn2)c1 (stereo not given)  118.9%
11. Cc1cnn(CC2CCCN2CC(=O)Nc2cc(C)no2)c1 (stereo not given)  114.2%
12. COc1c(C2CCCN2C(=O)c2ccc3c(c2)OCO3)c(C)nn1C (stereo not given)  110.4%
13. Cc1cc(C)n(CC2CCCN2CCC(=O)Nc2cc(C)on2)n1 (stereo not given)  109.3%
14. COC(=O)c1ccc(NC(C)c2ccc3c(c2)NC(=O)CO3)nn1 (stereo not given)  109.1%
15. COCCn1cc(CC(=O)Nc2nc3c(s2)CCC3)c2ccccc21  108.7%
16. Cc1oncc1C(=O)N1CCC2(CCN(Cc3cccnc3)C2=O)C1.O=C(O)C(F)(F)F (stereo not given)  107.4%
17. Cc1nn(C)c(C)c1C1CCCN1C(=O)c1ccc2c(c1)OCCO2 (stereo not given)  107.2%
18. Cc1cc(C)n(CC2CCCCN2CCC(=O)Nc2cc(C)on2)n1 (stereo not given)  105.6%
19. CCOc1ccc(CC(=O)N2CCN(c3nccn3CC)CC2)cc1.Cl  105.4%
20. Cc1cnn(CC2CCCN2CC(=O)Nc2cc(C)on2)c1 (stereo not given)  104.6%
21. CCc1ccc(CC(=O)N2CCN(c3nccn3C)CC2)cc1  102.2%
22. Fc1ccccc1C1NCCc2cc3c(cc21)OCCO3 (stereo not given)  96.06%
23. Cc1oncc1C(=O)N1CC[C@@H]2[C@@H]1CC(=O)N2Cc1cccnc1.O=C(O)C(F)(F)F  95.81%
24. Cc1cnn(CC2CCCN2CC(=O)Nc2nccs2)c1 (stereo not given)  91.79%
25. CCC(=O)N1CCC(Cc2cnc(Nc3cnccn3)cn2)CC1  88.17%
26. COC(=O)c1ccc(NC(C)c2ccc3c(c2)CC(=O)N3)nn1 (stereo not given)  83.43%
27. Cc1oncc1C(=O)N1CCC2(CCN(Cc3cccc(F)c3)C2=O)C1 (stereo not given)  82.89%
28. Clc1ccc(C2NCCc3cc4c(cc32)OCCO4)cc1 (stereo not given)  60.9%
29. COC(=O)c1ccc(NC(C)c2ccc3c(c2)CCC(=O)N3)nn1 (stereo not given)  54.02%
30. Cc1ccccc1CN(Cc1ccc(S(C)(=O)=O)cc1)CC(C)C  34.24%
31. CCn1nc(CC(C)C)cc1C(=O)N1CCOCC(O)C1 (stereo not given)  14.61%
32. CCn1ccnc1C1CCN(C(=O)C(O)c2ccc(OC)cc2)CC1 (stereo not given)  13.84%
33. COc1ccc(C(C)NS(=O)(=O)c2ccc3c(c2)CCC(=O)N3)cc1F (stereo not given)  13.2%
34. CN(CC(=O)Nc1nc2c(s1)CCC2)C(=O)c1cccs1  12.75%
35. COCCn1cc(C(=O)N2CCCC2c2ccncc2)c2ccccc21 (stereo not given)  12.21%
36. O=C(CSc1ccc2c(c1)OCCO2)NS(=O)(=O)c1ccccc1F  11.66%
37. CCOc1ccc(NC(=O)CN2CCN(c3nccn3C)CC2)cc1  10.39%
38. Cc1cc(C)n(CC2CCCCN2CC(=O)Nc2ccncc2)n1 (stereo not given)  9.261%
39. COC(=O)c1ccc(N2CCN(CCC#N)C(C)C2)cc1 (stereo not given)  9.254%
40. Cc1cnn(CC2CCCCN2CC(=O)Nc2c(C)n[nH]c2C)c1 (stereo not given)  8.734%
41. CC(=O)N1CCCC(C(=O)N2CCN(Cc3cc(C)on3)CC2)C1 (stereo not given)  8.609%
42. CSc1nnc(CC2CCN(C(=O)COc3cccnc3)CC2)n1C  8.261%
43. CCN1CCC(NC(=O)CN2CCCCC2Cn2cc(C)cn2)CC1 (stereo not given)  7.683%
44. CC(NC(=O)Nc1ccncc1)c1ccc2c(c1)CC(=O)N2 (stereo not given)  6.994%
45. CCOc1cc(N2CCN(C(=O)c3ccc(OC)cc3)CC2)nc(C)n1  6.189%
46. COCCN1CCC2(CCCN(C(=O)c3cnoc3C)C2)C1=O (stereo not given)  5.935%
47. Cc1ccc(N2CCC(NC(C)c3ccc(C)o3)CC2)nc1 (stereo not given)  5.031%
48. Cn1cccc1CNCC1CCCn2cc(C(C)(C)C)nc21 (stereo not given)  4.297%
49. Cc1nn(C)c(Cl)c1C1CCCN1C(=O)c1ccc2c(c1)OCO2 (stereo not given)  4.266%
50. COC(=O)c1ccc(N2CCN(CCC(=O)NC(N)=O)C(C)C2)cc1 (stereo not given)  4.115%
51. NCC1CCN(c2cnn(CCCn3cccn3)c(=O)c2)CC1  3.68%
52. O=C(CCn1ccnc1)N1CC[C@@H](c2ccc3ccccc3c2)[C@H](O)C1  3.256%
53. Cc1cnn(CC2CCCCN2CCC(=O)Nc2cc(C)on2)c1 (stereo not given)  2.664%
54. COc1ccc(-c2noc(Cn3cc4c(n3)CCC4)n2)c(OC)c1OC  2%
55. Cc1cnn(CC2CCCN2CC(=O)Nc2nncs2)c1 (stereo not given)  1.96%
56. CC(=O)N1CCC(NC2(Cc3cc(C(C)(C)O)on3)COC2)CC1  1.756%
57. C=C(C)CN(CC)Cc1nc(C(C)(C)C)no1  1.625%
58. F[C@@H]1CN(Cc2nccs2)C[C@@H]1OCc1nc2cnccc2[nH]1  1.083%
59. Cc1nn(C)c(C)c1C1CCCN1C(=O)c1ccc(CN(C)C)cc1 (stereo not given)  0.5484%
60. OCCCNC1CCc2cc3c(cc21)OCCO3 (stereo not given)  0.5317%
61. COc1ccc(C)cc1C(C)NS(=O)(=O)c1ccc2c(c1)CCC(=O)N2 (stereo not given)  -0.1201%
62. Cc1cnn(CC2CN(CC(=O)NCc3ccccn3)CCO2)c1 (stereo not given)  -0.3283%
63. Cc1cc(C)n(CC2CCCN2CC(=O)NC2CCOCC2)n1 (stereo not given)  -0.8879%
64. CC(NC(=O)NCCn1ccnc1)c1ccc2c(c1)NC(=O)CO2 (stereo not given)  -0.9133%
65. Cc1cccc(CN2CCCC(O)(CNCc3cccc(F)c3)C2=O)c1 (stereo not given)  -1.044%
66. CN(C)C(=O)C1CN(Cc2ccc(C#N)cc2F)c2ccccc2O1 (stereo not given)  -1.206%
67. Cc1cc2n(n1)CC(CNC1CCN(Cc3ccccc3C)CC1)CN2 (stereo not given)  -1.399%
68. Cc1c(Br)cccc1NC(=O)N(C)CCO  -1.587%
69. COc1cccc(NC(=O)NC(C)c2ccc3c(c2)CC(=O)N3)c1 (stereo not given)  -1.814%
70. c1cncc(-c2c[nH]c([C@@H]3COCCN3Cc3ccncc3)n2)c1  -1.952%
71. COc1ccc(CCNC(=O)C2CCC(Cn3cnnn3)CC2)cc1 (stereo not given)  -2.407%
72. COCC(=O)N1CCN(c2ccc(C(=O)OC)cc2)CC1C (stereo not given)  -2.487%
73. OCCNC1CCc2cc3c(cc21)OCCO3 (stereo not given)  -2.778%
74. CSc1cc2c(cc1NC(=O)NCc1ccco1)OCCO2  -2.93%
75. COC(=O)c1ccc(N2CCN(CCN3CCOCC3)C(C)C2)cc1 (stereo not given)  -3.012%
76. Cc1nn(C(C)C)c(C)c1S(=O)(=O)Nc1ccc(C(=O)O)cc1  -3.585%
77. O=C(CCSc1ccccc1F)NS(=O)(=O)c1ccc2c(c1)OCCO2  -3.97%
78. Cc1cc(C)n(CC2CCCN2CC(=O)Nc2nnc(C)s2)n1 (stereo not given)  -4.484%
79. CC(NC(=O)N1CCN(c2cccs2)CC1)c1ccncc1 (stereo not given)  -4.876%
80. Cc1nc(C(=O)N2CCCC2c2c(C)nn(C)c2C)ccc1C#N (stereo not given)  -5.29%
81. Cc1cnn(CC(=O)NC2CCCc3cc(OC(F)F)ccc32)c1 (stereo not given)  -5.352%
82. COc1ncccc1C(=O)Nc1nc2c(s1)CN(S(=O)(=O)C1CC1)CC2  -5.987%
83. COC(=O)c1ccc(N2CCN(C(=O)CC(F)(F)F)C(C)C2)cc1 (stereo not given)  -6.136%
84. CCC(=O)N1CCN(c2ccc(C(=O)OC)cc2)CC1C (stereo not given)  -6.169%
85. CCn1ccnc1C1CCN(C(=O)Nc2ccc(OC)cc2)CC1  -6.796%
86. Cn1cc(N2CC3(CCN(S(C)(=O)=O)C3)CC2=O)cn1 (stereo not given)  -6.805%
87. Cc1cnn(CC2CCCCN2CC(=O)Nc2nncs2)c1 (stereo not given)  -7.053%
88. COc1cc(Br)c(CNC2CCCNC2=O)cc1OC.Cl (stereo not given)  -7.392%
89. COc1nc2ccn(CCNc3cc(C)ccn3)c(=O)c2cc1C#N  -7.591%
90. OCC1(CNC2CCc3cc4c(cc32)OCCO4)CC1 (stereo not given)  -8.17%
91. O=C(CN1CCCCC1Cn1cncn1)NCc1ccccn1 (stereo not given)  -8.236%
92. COC(=O)c1ccc(N2CCN(C(=O)C3CCC3)C(C)C2)cc1 (stereo not given)  -8.706%
93. COC(=O)c1ccc(N2CCN(C(=O)C3CC3)C(C)C2)cc1 (stereo not given)  -9.327%
94. CC(NC(=O)NCCCn1cccn1)c1ccc2c(c1)NC(=O)CO2 (stereo not given)  -10.21%
95. COc1cc(Br)cc(CNC2CCCNC2=O)c1O (stereo not given)  -10.61%
96. Cc1cc(C)n(CC2CCCCN2CC(=O)Nc2nnc(C)s2)n1 (stereo not given)  -11.09%
97. CN(CC(=O)Nc1nc2c(s1)CCCCCC2)C(=O)c1ccco1  -14.29%
98. Cc1occc1C(=O)Nc1cc(N2CCNC2=O)ccc1Cl  -16.86%
99. CCc1cc(N[C@H]2CCC[C@H]2O)n2nccc2n1  -17.41%
100. NC(=O)CCSCc1cc(Br)cc2cccnc12  -18.43%
101. CCNC(=O)C(C)NC(=O)Nc1ccccc1SCC (stereo not given)  -19.41%
102. O=C(O)C(F)(F)F.O=C(c1ccco1)N1CC[C@H]2[C@H]1CC(=O)N2c1cccnc1  -20.41%
103. CCn1cc(C#N)c(=O)c2cc(Br)ccc21  -20.97%
104. O=C(NC1CC1)C1CN(Cc2ccc3c(c2)OCCO3)CCN1 (stereo not given)  -21.08%
105. NC(=O)CC1CCCCN1C(=O)Cc1cccc(Br)c1 (stereo not given)  -22.53%
106. CNCC(=O)N[C@H]1CN(c2nc(C)c3c(n2)CCCC3)C[C@@H]1C1CC1  -22.84%
107. O=C(CC(F)(F)F)N1C[C@H]2CC[C@@H]1CN(Cc1ccccc1)C2  -26.8%
108. O=C(Cc1cnccn1)N1CCC(c2nccn2CC2CC2)CC1  -28.72%
109. Cc1oncc1C(=O)N1CC[C@H]2[C@@H]1CCC(=O)N2c1cccnc1.O=C(O)C(F)(F)F  -37.57%
110. CCc1nc2c(NCC3COc4ccccc4C3)ncnc2o1 (stereo not given)  -41.62%
